HEK cytotox: HEK 293 cell cytotoxicity; HEK 293 viability, ATP luminescence (CellTiter-Glo), 48-72 h; Potency, µM (series often up to 115 µM), for the others: top-dose activity change, negative = cytotoxicity, actives largely listed as inhibitors; 94,000 tested, 6.6% active; note: nearly all actives have a fitted effect of over 60% in size
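Cells seeded first (HEK 293, 250 cells/well), then compound added by pintool. Incubation ran 48 or 72 hr at 37 degree Celsius. CellTiter-Glo was added and luminescence imaged after 10 min at room temperature.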
GPT2 inh: GPT2 alanine aminotransferase inhibition | Recombinant GPT2, coupled pyruvate oxidase/HRP Amplex Red fluorescence | Potency, µM (titrated, usually from 57.7 µM), without a hit: at the top dose activity change, negative = inhibition, usual class: inhibitors | 100,000 tested, 0.25% active; note: nearly all actives have a fitted effect of over 60% in size
Target sequence (Q8TD30 whole entry, looked up): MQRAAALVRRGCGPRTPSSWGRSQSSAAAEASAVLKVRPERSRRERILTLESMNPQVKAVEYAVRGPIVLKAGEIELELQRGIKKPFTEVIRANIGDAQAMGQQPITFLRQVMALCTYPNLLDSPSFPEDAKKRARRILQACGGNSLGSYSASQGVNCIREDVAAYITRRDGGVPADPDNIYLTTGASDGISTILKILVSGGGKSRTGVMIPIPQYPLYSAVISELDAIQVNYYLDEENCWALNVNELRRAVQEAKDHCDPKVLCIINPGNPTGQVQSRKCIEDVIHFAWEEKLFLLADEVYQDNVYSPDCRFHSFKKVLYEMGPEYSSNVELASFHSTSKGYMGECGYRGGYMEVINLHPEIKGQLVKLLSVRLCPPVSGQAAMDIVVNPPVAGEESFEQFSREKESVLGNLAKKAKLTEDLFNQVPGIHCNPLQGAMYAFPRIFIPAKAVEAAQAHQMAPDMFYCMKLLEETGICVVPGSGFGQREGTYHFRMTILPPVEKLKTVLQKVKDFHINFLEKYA
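Fluorescence read-out: pyruvate from GPT2 turnover coupled to pyruvate oxidase, HRP and Amplex Red (0.2mM ThPP, 0.2U/mL PO and HRP, 50uM Amplex final). Substrates 250uM a-KG, 2mM L-alanine; enzyme 10ng/uL; 30 min RT.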
NIH3T3 tox: cytotoxic compounds in NIH 3T3 cells; NIH 3T3 viability, CellTiter-Glo ATP luminescence, 48-72 h; Potency, µM (top dose mostly 96.7 µM), for the others: top-dose activity change, negative = cytotoxicity, most hits filed as inhibitors; 94,000 tested, 4.3% active; AID 1345082; note: nearly all actives have a fitted effect of over 55% in size
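Cytotoxicity was measured by CellTiter-Glo ATP luminescence after 48 or 72 h compound exposure at 37 °C. Mouse NIH 3T3 fibroblasts were seeded at 400 cells/well and dosed by 23 nL pin transfer.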
NPR1 antag: blocks ANP-stimulated signaling of human Npr1 receptor | 76,000 tested, 1.6% active | HEK293 hNpr1 GloSensor cGMP, ANP-stimulated luminescence | Potency, µM (top dose mostly 46.3 µM), for the others: at the highest dose activity change, negative = inhibition, actives largely listed as inhibitors; calls by dose curve; note: nearly all actives have a fitted effect of over 60% in size
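Compound pre-incubated 30 min at room temperature on GloSensor-loaded HEK293 cells stably carrying hNpr1 and the pGS-40F cGMP biosensor. Stimulation uses hNppA at 0.1 nM final; luminescence is taken at baseline and 20 min post-agonist.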
Luciferase inh: Photinus pyralis luciferase inhibition; 76,000 tested, 2.5% active; purified P. pyralis luciferase, luminescence, biochemical; AID 1347043; Potency, µM (series often up to 115 µM), hits mostly inhibitors; P08659; note: nearly all actives have a fitted effect of over 65% in size
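Purified 10nM P. pyralis luciferase with 10uM D-luciferin and 10uM ATP in 50mM Tris acetate pH 7.5, 10mM Mg acetate, 0.01% Tween-20, 0.05% BSA. qHTS titration; luminescence read by CCD imager.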
Numbers without * were called inactive; i = inactive; ? = inconclusive; / = no result shown; [ ] = remark or other dose. Rows were chosen to be rich in hits. Some 10% of all compounds tested hit in one or more screens of this group. Unless noted, calls come from the whole dose curve; as a rule, active = well fitted curve in the direction sought with a large enough effect; inconclusive = small, poorly fitted or top-dose-only effect, or another doubt; inactive = no such curve, though single readings can be large; an effect the other way counts as inactive or inconclusive. % is set by controls: 0 for no effect and ±100 for the full control effect; potency is the fitted concentration of half-maximal effect.

SMILES	HEK cytotox	GPT2 inh	NIH3T3 tox	NPR1 antag	Luciferase inh
CC(=O)N1CCC2(CC1)CCN(Cc1cccs1)c1ccccc1O2	?	3.6%	-32.4%	3.2%	i
COc1ccc(Nc2cnc3ccc(N(C)Cc4cccnc4)nn23)cc1OC	?	-12.7%[88.5 µM]	?	?	i
O=C(NCC1CC1)c1cn(C2CN(C(=O)NCc3ccccc3)C2)nn1	i	i	4.0%	0.1%	i
O=C(Cc1c[nH]c2ncc(-c3cccnc3)cc12)NCCc1ccccc1	?	0.0%[88.5 µM]	22.4µM*	-11.6%[70.6 µM]	i
CN(C)Cc1nnc(C2CCN(c3nnnn3-c3ccccc3)CC2)n1C	i	3.8%[11.5 µM]	-3.2%	4.9%	i
O=C(NC1CCCc2c1[nH]c1c(Cl)cccc21)c1ccncc1 (configuration not stated)	-26.6%	-6.7%	-21.6%	-15.2%	i
COc1ccc(Nc2cc3c(cn2)CN(Cc2ccncc2)CCN3)cn1	?	5.0%[88.5 µM]	-23.4%[138 µM]	0.0%[70.6 µM]	i
O=C(OCc1ccccc1)N1CCOCC12CCN(Cc1ccccc1F)CC2	?	-1.2%[88.5 µM]	?	-5.1%[70.6 µM]	i
O=C(NCc1ccc(F)cc1)[C@@H]1C[C@H](c2ccc(F)cc2)N([S+](=O)([O-])C2CC2)C1	?	i	-24.8%[138 µM]	-2.8%[70.6 µM]	i
COc1cncc(CN2CCC3(CC2)OC(=O)N(Cc2ccccc2C#N)C3(C)c2ccccc2)c1 (configuration not stated)	?	2.1%	-8.1%	?	i
Cc1nn(-c2ccccc2)c2c1C(C(C)C)N(C1CN(C(=O)C(C)(C)C)C1)C2=O (configuration not stated)	i	/	-4.3%	/	/
O=C(Nc1cccnc1)c1nc2c(o1)CCN(Cc1ccc3[nH]ccc3c1)CC2	100µM*	0.7%[88.5 µM]	?	-14.9%[70.6 µM]	35.5µM*
COCC(=O)N1CCCC(N2C(=O)c3c(c(C)nn3-c3ccccc3)C2C(C)C)C1 (configuration not stated)	?	/	-4.7%	/	/
COCCOCC(=O)N1CC(Oc2ccc(-c3noc(-c4ccccc4)n3)cc2)C1	?	i	?	10µM*	?
Cc1cccc(-c2nocc2CCC(=O)O)c1	-2.3%	i	-7.7%	-0.5%	?
CCCNC(=O)[C@@H]1Cc2cn(Cc3c(C)noc3C)c3cccc(c23)[C@H](CC(C)C)N1	25.1µM*	-7.0%[88.5 µM]	70.8µM*	-2.1%[70.6 µM]	i
O=c1cc(-c2ccc(O)cc2)oc2cc(O)cc(O)c12	/	i	/	/	/
CN1CCN(c2cc(=O)c3ccnc(-c4cccc(F)c4)c3o2)CC1	-13.5%[172 µM]	2.0%[88.5 µM]	35.5µM*	-1.1%[70.6 µM]	i
O=C(NC1CCCN(c2cc(-c3ccc(F)cc3)[nH]n2)C1)c1ccc(F)c(F)c1 (configuration not stated)	44.7µM*	i	?	-28.1%	i
C[S+](=O)([O-])N1CCN(c2nccc(Nc3ccccc3F)n2)CC1	-10.3%	i	-27.1%	/	/
COc1cc(-c2cnc3n[nH]c(-c4ccccc4)c3n2)ccn1	?	-13.8%[88.5 µM]	?	-2.1%[70.6 µM]	i
COc1ccc(CCNC(=O)c2cn3cc(-c4cccc(OC)c4)sc3n2)cc1	?	-5.3%	?	/	/
O=C1NC(=O)C(c2cnc3ccccn23)=C1c1cn2c3c(cc(F)cc13)CN(C(=O)N1CCCCC1)CC2	/	2.1%	/	/	/
COc1ccc(F)cc1-c1ccc(CN2CCCCC2C(=O)NC2CCC2)cc1 (configuration not stated)	35.5µM*	/	?	/	/
CNC(=O)N1C[C@@H](CN(C)C)[C@H](NC(=O)c2cccnc2)C1	i	i	i	-3.8%	i
SMILES	HEK cytotox	GPT2 inh	NIH3T3 tox	NPR1 antag	Luciferase inh
O=C1N(CCc2ccccc2)CCOC12CCN(Cc1ccc(F)c(Cl)c1)CC2	79.4µM*	-13.0%[88.5 µM]	44.7µM*	?	i
O=C(NCCc1ccc(Cl)cc1)C1CN(c2ccc(F)cc2)C(=O)N1 (configuration not stated)	-15.1%	-23.5%	?	3.7%	i
CN1C(=O)[C@@H]2C[C@@H](CN2Cc2ccnc3ccccc23)Oc2ccccc21	?	i	89.1µM*	-29.0%[70.6 µM]	i
CC(C)C[C@@H]1N[C@H](C(=O)NC2CCCC2)Cc2cn(Cc3nccn3C)c3cccc1c23	39.8µM*	-8.6%[88.5 µM]	89.1µM*	-1.3%[70.6 µM]	i
COc1cccc(-c2noc(NCc3cccc(Cl)c3)n2)c1OC	79.4µM*	i	?	-5.1%	i
NC(=O)c1cccc(CN2CCC3(CC2)Cc2ccccc2N(C(=O)c2ccc(Cl)cc2)C3)c1	39.8µM*	-6.1%	?	/	/
COc1cccc(CN2Cc3cc(NC(=O)c4cccc(OC)c4)ccc3OCC2=O)c1	25.1µM*	0.3%	?	-15.3%	?
COC(=O)c1ccc2c(c1)nc1n2[C@@H](CNC2CCC2)COC1	-5.7%[172 µM]	-1.7%[88.5 µM]	-3.8%[138 µM]	-3.3%[70.6 µM]	i
O=C(NCC1CC1)c1nc2c(o1)CCN(Cc1cccs1)CC2	?	i	-22.9%[138 µM]	-13.9%[70.6 µM]	70.8µM*
COc1ccc(S(=O)(=O)N2CCc3c(C(=O)NCCc4cccs4)cccc32)cc1	25.1µM*	-14.3%	-28.1%	?	i
CC(C)NC(=O)c1ccc2oc(-c3cccnc3Cl)nc2c1	-20.2%	-2.0%	-13.3%	/	/
COc1ccc(NC(=O)[C@@H]2C[C@H](c3ccc(F)cc3)N(Cc3csc(C)n3)C2)cc1	79.4µM*	-0.2%[88.5 µM]	?	-3.1%[70.6 µM]	i
O=C(NCCCc1ccccc1)C1CCCN(Cc2cccc(-c3cccs3)c2)C1 (configuration not stated)	?	i	?	/	/
O=C(NC1CCN(c2cc(-c3ccc(F)cc3)[nH]n2)C1)c1cccc(OC(F)(F)F)c1 (configuration not stated)	39.8µM*	-14.3%	?	-11.9%	i
COCCCNc1ncccc1-c1cc(-c2ccccc2)nc2c(C)noc12	112µM*	1.2%[88.5 µM]	?	5.0%[70.6 µM]	i
CC#CCn1cc2c3c(cccc31)[C@H](CC(C)C)N[C@H](C(=O)NCCC)C2	56.2µM*	0.6%[88.5 µM]	39.8µM*	-5.4%[70.6 µM]	i
CN(C)C(=O)c1cc(-c2ccc(Cl)cc2Cl)c2cnn(C)c2n1	-7.5%	2.3%	-8.1%	/	/

High-throughput results deposited in PubChem by National Center for Advancing Translational Sciences (NCATS).
